PubChem BioAssay AID485313 (National Center for Advancing Translational Sciences (NCATS), 2010)
The campaign covered roughly 320,000 compounds. About 7,600 (2.4%) were called active. Another 3% or so got no clear call; they are omitted. This excerpt belongs to a sample that is enriched for actives. A number with no mark means an inactive call. Calls follow the shape of the dose curve; as a rule, active = well fitted activation curve with a large enough effect; inconclusive = small, poorly fitted or top-dose-only effect; inactive = no such curve, though single readings can be large or run the other way.

Assay: qHTS Assay for NPC1 Promoter Activators; also: nearly all actives have a fitted effect of over 60% in size; as to activation: % of control where 0% means no effect
Conditions: Huh7 NPC1 promoter luciferase reporter, 24 h; series mostly up to 9.22 µM; activation: at the top concentration
Text: NIH Chemical Genomics Center [NCGC] NIH Molecular Libraries Probe Production centers Network [MLPCN] MLPCN Grant: MH089375-01A1 Assay Submitter (PI): Yiannis A. Ioannou NCGC Assay Overview: Niemann Pick Type C (NPC) is a rare neurodegenerative lipidosis that is characterized by lipid storage in the endosomal/lysosomal system. Treatment modalities for this devastating disease are currently non-existent due to the severe obstacles associated with accessing the central nervous system with proteins or genes. The majority of mutations causing NPC disease are missense mutations that are distributed throughout the length of the NPC1 protein, with the most prevalent being the I1061T allele. Although NPC1 mutant proteins may be functional, they are typically trapped in the ER due to misfolding. […] We have developed and optimized a cell based luciferase reporter assay in 1536 well format for the identification of up-regulators of the mutant NPC1 promoter.
The NPC1 promoter is cloned in front of the luciferase reporter gene, therefore NPC promoter activation results in luciferase expression. Frozen stock of the NPC1 promoter transfected Huh7 cells were obtained from the laboratory of Dr. Yiannis Ioannou (The Mount Sinai School of Medicine, New York, NY). Cells were propagated and maintained at NCGC in medium containing RPMI-1640 supplemented with 10% FBS, 2mM L-glutamine, and 50ug/ml penicillin/streptomycin. Cells were harvested in and plated for assays in OP-MEM I reduced-serum medium supplemented with 10% FBS. The Amplite luciferase reporter gene assay kit was purchased from ABD Bioquest and prepared/stored according to manufacturers recommendations. qHTS Assay Setup: 1.#Dispensed 5ul of Huh7 cells stably expressing NPC1-luciferase at a density of 1500 cells per well 1536-well plates. 2.#Incubate cells at 37C, 5% CO2, and 95% humidity for 2 hours. 3.#Transferred 23nl per well of compound in DMSO solution. 4.#Incubated at 37C, 5% CO2, and 95% humidity for 24 hours. 5.#Dispensed 3ul per well of Amplite reagent(ABD Bioquest) per well. 6.#Incubate at ambient for 10 minutes. 7.#Read using the luminescence protocol on the ViewLux plate reader (Perkin Elmer).
Potency is read from the fitted curve at half-maximal effect.

Question: For `CC(=O)Oc1ccccc1C(=O)Nc1ncc([N+](=O)[O-])s1`, which Potency is on record?
Answer: 0.501 µM (active)

Question: Which “activation” value does the source give for `CC(=O)c1c(O)c(C)c(O)c(Cc2c(O)c3c(c(C(=O)/C=C/c4ccccc4)c2O)OC(C)(C)C=C3)c1O` here?
Answer: -13.6% [at 46.1 µM]

Question: Which “activation” value does the source give for `CN(C)c1ccc(NC(=O)CN2C3CCCC2CC(NC(=O)c2ccccc2)C3)cc1` (stereo not given) here?
Answer: -8.85%

Question: With `CC(=O)NBr` as the compound, how does the “activation” value read?
Answer: -7.1% [at 46.1 µM]

Question: Which Potency does the source give for `CN(C)C(=O)Oc1ccc2c(c1)O/C(=C\c1ccccc1)C2=O` here?
Answer: 1.58 µM (active)

Question: For `CC[C@H]1CN2CCc3cc(OC)c(OC)cc3[C@@H]2C[C@@H]1C[C@H]1NCCc2cc(OC)c(OC)cc21`, which Potency is on record?
Answer: inactive

Question: With `CCOC(=O)c1c(-c2ccccc2)oc2ccc(OC(=O)N(C)C)cc12` as the compound, how does the “activation” value read?
Answer: -20.2%

Question: With `CCOC(=O)c1ncn2c1[C@@H]1CCCN1C(=O)c1cc(OC)ccc1-2` as the compound, how does the “activation” value read?
Answer: -2.98% [at 46.1 µM]

Question: With `CN(C)C(=O)Oc1ccc(OCc2cccc[n+]2C)cc1` as the compound, how does the “activation” value read?
Answer: 1.08%

Question: With `CNCC[C@H](Oc1ccc(C(F)(F)F)cc1)c1ccccc1` as the compound, how does the Potency read?
Answer: inactive
